Results on four compounds are retold here after the supplement of paper PMC7801607.

In assay [1] the test system is Plasmodium falciparum NF54 stage IV/V gametocytes. Nature of the assay: % inhibition of gametocyte viability (PrestoBlue); higher = more inhibition. Conditions: 48 h. Put shortly:
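Stage IV/V NF54 gametocytes were exposed to compound at 1 or 5 µM for 48 h at 37 °C under stationary, hypoxic conditions, then read by PrestoBlue fluorescence at 612 nm. The percent inhibition of gametocyte viability was normalised to vehicle and kill controls from one run.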

For assay [2], the system named is Plasmodium falciparum NF54 asexual blood stage. Nature of the assay: % inhibition of asexual blood stage proliferation (pLDH); higher = more inhibition. Conditions: 72 h. Put shortly:
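Ring-stage cultures of Plasmodium falciparum NF54 at 1% haematocrit and 2% parasitaemia were treated with compound at 2 or 20 µM in 96-well plates and kept for 72 h at 37 °C under 4% CO2, 3% O2 and 93% N2. Parasite survival was measured by the parasite lactate dehydrogenase assay, read colorimetrically at 620 nm. Percent inhibition of asexual proliferation was calculated relative to control wells, and the screen was carried out on two separate occasions.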

In assay [3] the test system is Plasmodium falciparum NF54 stage IV/V gametocytes. Nature of the assay: % inhibition of gametocyte viability (ATP bioluminescence); higher = more inhibition. Conditions: 24 h. In a few lines: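 Stage IV/V NF54 gametocytes were enriched on density gradients and seeded at 30,000 per well in 96-well plates with compound at 1 or 5 µM. Plates were incubated for 24 h at 37 °C. ATP was measured with the Promega BacTiter Glo bioluminescence system. Percent inhibition of gametocyte viability was normalised to DMSO and kill controls from a single run.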

Assay [4] has the same test system. Nature of the assay: % inhibition of gametocyte viability (luciferase reporter); higher = more inhibition. Conditions: 48 h. Put shortly:
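Stage IV/V gametocytes of the NF54-Pfs16-GFP-Luc line (2% gametocytaemia, 2% haematocrit) were exposed to compound at 1 or 5 µM. Incubation was 48 h at 37 °C, stationary and hypoxic. Luminescence was read on 30 µL lysate plus 30 µL Promega luciferin substrate on a GloMax-Multi+ reader with 10 s integration. Percent inhibition was normalised to DMSO and kill controls from a single run.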
On the technique in general: A reporter such as luciferase makes a cellular process visible.

For another assay, the system named is CHO. The assay is described as follows: % viability of CHO cells (MTT); higher = less toxic. Conditions: 48 h. In a few lines:
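Percent viability of CHO cells, relative to untreated cells, was read colorimetrically by tetrazolium (MTT) assay. Cells were seeded at 10^6 cells/well and treated for 48 h with compound at 2 or 20 µM in fresh medium.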

Another assay has as its system HepG2-A16-CD81. The assay is described as follows: % inhibition of HepG2 viability (CellTiter-Glo); higher = more toxic. Conditions: 5 µM. In general terms: In ATP-based viability assays light output follows the ATP content of the culture.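 Also: HepG2-A16-CD81 hepatoma cells plated as in the liver-stage assay but without sporozoites, with DMSO wells as negative and 25 µM puromycin as positive control.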

Consider `CC(Oc1ccc(Cl)cc1Cl)C(=O)NCc1ccc2c(c1)OCO2` (stereo unspecified), for which the “% inhibition of gametocyte viability” value was less than 0% in assay [1] (1 µM); 35.3% in assay [1] (5 µM); less than 0% in assay [3] (1 µM); less than 0% in assay [3] (5 µM); less than 0% in assay [4] (1 µM); less than 0% in assay [4] (5 µM). Besides, the entries for the “% inhibition of asexual blood stage proliferation” value in assay [2] (2 µM) and in assay [2] (20 µM) were -4.14% and -3.59%, respectively.
Consider `O=C(Nc1ccccc1)N(Cc1cc(Br)ccc1O)c1ccc(F)cc1`, for which the results for the “% viability of CHO cells” value in the assay on CHO (2 µM) and with CHO (20 µM) were 99.5% and 61.3%, respectively. In addition, the “% inhibition of HepG2 viability” value in the assay with HepG2-A16-CD81 is -2.44%. In addition, the “% inhibition of gametocyte viability” value in assay [1] (1 µM) was 27.2%; in assay [1] (5 µM), 8.98%; in assay [3] (1 µM), less than 0%; in assay [3] (5 µM), less than 0%; in assay [4] (1 µM), less than 0%; in assay [4] (5 µM), less than 0%. Also, the entries for the “% inhibition of asexual blood stage proliferation” value in assay [2] (2 µM) and in assay [2] (20 µM) were 6.3% and 14.7%, respectively.
As for `CC(=O)N1CCN(c2ccc(OCC3COC(Cn4ccnc4)(c4ccc(Cl)cc4Cl)O3)cc2)CC1` (stereo unspecified), the “% viability of CHO cells” value came to 105% in the assay on CHO (2 µM) and 60.1% with CHO (20 µM). In addition, in the assay with HepG2-A16-CD81, the “% inhibition of HepG2 viability” value was 0.653%. In addition, the “% inhibition of gametocyte viability” value in assay [1] (1 µM) is 6.22%; in assay [1] (5 µM), less than 0%; in assay [3] (1 µM), less than 0%; in assay [3] (5 µM), less than 0%; in assay [4] (1 µM), less than 0%; in assay [4] (5 µM) it was less than 0%. For the same compound, the entries for the “% inhibition of asexual blood stage proliferation” value in assay [2] (2 µM) and in assay [2] (20 µM) were 2.92% and 64.4%, respectively.
`CN(C)CCCNC(=O)c1ccc(-c2cc(O)c3ncccc3c2)cc1`: the “% viability of CHO cells” value in the assay on CHO (2 µM) turned out to be 115%; with CHO (20 µM), 110%. The “% inhibition of HepG2 viability” value with HepG2-A16-CD81 is -5.75%. Also, the “% inhibition of gametocyte viability” value in assay [1] (1 µM) came out at 70.8%; in assay [1] (5 µM), 81.4%; in assay [3] (1 µM) it was 71%; in assay [3] (5 µM), 81.1%; in assay [4] (1 µM), 5.12%; in assay [4] (5 µM), 23.3%. Further, the entries for the “% inhibition of asexual blood stage proliferation” value in assay [2] (2 µM) and in assay [2] (20 µM) were 68.6% and 82.4%, respectively.
